Entries with a potency or affinity are not part of this list. Results filed as inconclusive are left out. The source made the active and inactive calls.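 How the source made its calls: active means falling signal with fitted half-maximal potency no higher than twice the top valid tested dose; inconclusive means poor fit quality, or flat fit spanning -70% to -30%; inactive means potency over limit, rising signal, or flat fit inside 30%.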

This test can be described thus: fungal growth arrest, C. neoformans – Alamar Blue, cherry-picks, dose response (AID 686998). The following applies: Cryptococcus neoformans growth, 24 h; series mostly up to 35 µM. A general note: Alamar Blue is a resazurin reagent that responds to reducing activity.
In the case of `COc1cccc(S(=O)(=O)Nc2ccc3c(c2)[C@H]2C[C@H](CC(=O)N(C)C)O[C@@H](CO)[C@H]2O3)c1`, the call was inactive.

Take `C[C@@H]1CN([C@H](C)CO)S(=O)(=O)c2ccc(C#CC3CC3)cc2O[C@H]1CN(C)CC1CCOCC1`: the compound was classed as inactive.

Consider `C[C@H]1CN([C@@H](C)CO)C(=O)Cc2cc(NS(C)(=O)=O)ccc2O[C@@H]1CN(C)Cc1ccc(Cl)c(Cl)c1`, for which the result was inactive.

With `COc1cccc(-c2ccc3c(c2)[C@H]2[C@H](CCN2C(=O)Cc2ccncc2)[C@H](CO)N3C)c1`, the compound was classed as inactive.

As for `COc1ccc(NC(=S)NCc2ccc(Cl)cc2)c(OC)c1`, the result was inactive.

Turning to `C[C@H]1CN([C@@H](C)CO)C(=O)c2cc(-c3ccc(F)cc3)cnc2O[C@@H]1CN(C)CC1CCCCC1`, the result was inactive.

As to `Cc1ccc(NC(=O)N2CCCC2C(=O)Nc2c(C)cc(C)cc2C)cc1` (stereo not given), the compound was classed as inactive.

As for `CCCNC(=O)C[C@@H]1CC[C@@H]2[C@H](COc3ccc(NC(=O)CCC)cc3C(=O)N2C)O1`, the compound was called inactive.

In the case of `C[C@H](CO)N1C[C@H](C)[C@@H](CN(C)CC2CCOCC2)Oc2ncc(C#Cc3ccc(F)cc3)cc2C1=O`, the outcome was inactive.

For the compound `COc1ccccc1CNC(=S)NCc1ccc(Cl)cc1`, the outcome was inactive.

On to `O=C(CSc1ncnc2c1cnn2-c1ccccc1)Nc1ccc2c(c1)OCO2`, for which the compound was classed as inactive.

As for `COc1ccc(C2=Nc3ccccc3NC(=O)C2N(C(=O)c2cc3ccccc3[nH]2)c2ccccc2)cc1` (stereo not given), the compound was classed as inactive.

Take `C[C@H]1CN([C@@H](C)CO)C(=O)c2cccc(NS(=O)(=O)c3ccc(Cl)cc3)c2O[C@@H]1CN(C)CC1CC1`: the compound was called inactive.

For the compound `C[C@H]1CN([C@@H](C)CO)C(=O)c2cc(NC(=O)Nc3ccc(F)cc3)ccc2O[C@@H]1CN(C)S(C)(=O)=O`, the call was inactive.

On to `C[C@@H]1CN([C@@H](C)CO)C(=O)c2cc(NS(=O)(=O)c3cn(C)cn3)ccc2O[C@@H](C)CCCCO[C@@H]1CN(C)Cc1ccc(C(F)(F)F)cc1`, for which the compound was called inactive.

As to `C[C@H]1CN([C@@H](C)CO)C(=O)c2ccccc2-c2ccccc2CO[C@H]1CN(C)S(=O)(=O)c1cccc(C#N)c1`, the result was inactive.

On to `O=C(NC1CCCCC1)N[C@H]1C=C[C@@H](CC(=O)N2CCOCC2)O[C@@H]1CO`, for which the result was inactive.

Regarding `Cc1noc(C)c1S(=O)(=O)Nc1ccc2c(c1)CC(=O)N([C@H](C)CO)C[C@H](C)[C@@H](CN(C)S(=O)(=O)c1cn(C)cn1)O2`, the result was inactive.

Take `C[C@H](CO)N1C[C@H](C)[C@@H](CN(C)Cc2ccc(-c3ccccc3)cc2)Oc2ccc(NC(=O)Nc3ccc(C(F)(F)F)cc3)cc2C1=O`: the call was inactive.

For `C[C@@H]1CN([C@@H](C)CO)C(=O)Cc2cc(NC(=O)c3ccncc3)ccc2O[C@H]1CN(C)Cc1ccncc1`, the result was inactive.

With `CCN(Cc1ccccc1)C(=O)COc1ccccc1`, the outcome was inactive.

Regarding `N#Cc1ccc(C23CC4(C2)[C@H](CN(Cc2ccc(C(F)(F)F)cc2)[C@@H]4c2ccccc2)C3c2ccc(C(F)(F)F)cc2)cc1` (stereo not given in full), the compound was classed as inactive.

As to `COC(=O)C1=C(C)N(Cc2ccc(Br)cc2)C(=S)NC1c1ccc(F)cc1` (stereo not given), the compound was called inactive.

For `CC(C)NC(=O)N[C@H]1CC[C@@H](CCNC(=O)C2CC2)O[C@H]1CO`, the outcome was inactive.

Consider `COc1ccc(CN(C)C[C@H]2Oc3ccc(NC(=O)Nc4ccc(F)cc4)cc3CC(=O)N([C@@H](C)CO)C[C@@H]2C)cc1`, for which the compound was classed as inactive.

Regarding `Cc1ccc(CSc2ncnc3c2cnn3-c2ccc(C)cc2)cc1`, the call was inactive.

Turning to `Cc1ccc(S(=O)(=O)N[C@H]2C=C[C@@H](CC(=O)N3CCC(Cc4ccccc4)CC3)O[C@H]2CO)cc1`, the compound was called inactive.

As for `CCCNC(C)C(=O)Nc1ccccc1C` (stereo not given), the result was inactive.

For `O=C(Cc1ccccc1)N[C@H]1C=C[C@@H](CC(=O)N2CCOCC2)O[C@@H]1CO`, the result was inactive.

`C[C@@H]1CN([C@@H](C)CO)C(=O)c2cc(NC(=O)Nc3ccccc3)ccc2O[C@@H]1CN(C)C(=O)Nc1cccc2ccccc12`: the compound was called inactive.

With `CCNC(=O)C[C@H]1CC[C@H](NC(=O)NC2CCCCC2)[C@@H](CO)O1`, the outcome was inactive.

Take `O=C(N[C@H]1CC[C@H](CCn2cc(-c3ccccn3)nn2)O[C@H]1CO)c1ccc(F)cc1`: the call was inactive.

Consider `O=C(C[C@@H]1CC[C@H]2[C@@H](COC[C@H](O)CN2Cc2ccc(Oc3ccccc3)cc2)O1)Nc1nccs1`, for which the compound was called inactive.

Turning to `S=C(Nc1ccc(Cl)cc1Cl)Nc1ccccc1Oc1ccccc1`, the compound was called inactive.

With `C[C@@H]1CN([C@H](C)CO)C(=O)c2cc(NC(=O)Nc3cccc4ccccc34)ccc2O[C@@H]1CN(C)C(=O)Nc1ccccc1`, the compound was classed as inactive.

For the origin of these results see PubChem BioAssay.
